“And” between values parts separate entries of the source, which are not always exact repeats. Equal values may be shown once. The panel holds about 83,000 compounds, 20% with a hit somewhere; the sample as a whole holds those more often.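 Activity criterion: percent growth below 10, measured after cells in 96-well plates were exposed to a single compound concentration for 48 hours.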 The source made the active and inactive calls.

Some test systems named below: NCI-H23 lung; NCI-H226 lung; NCI-H322M lung; HOP-62 NSCLC; NCI-H460 lung; HOP-92 NSCLC; NCI-H522 lung; A549/ATCC NSCLC; 786-0 renal; COLO 205 colon; DU-145 prostate; K-562 leukemia; MALME-3M melanoma; MDA-MB-231 breast; RXF 393 renal; SF-268 CNS; SF-295 CNS; SF-539 CNS; UACC-257 melanoma; M14 melanoma.
Assay in all cases: NCI-60 one-dose screen, 48 h (100 = growth as untreated, 0 = no growth, -100 = all killed)
What all share (conditions): 10 µM unless noted

As for `CCN(CC)CCNc1cc(-c2cccc(OC(F)(F)F)c2)nc2ccc(N3CCCC3)cc12`, the growth in the assay with NCI-H23 lung was 65.9% (inactive) and -7.71% (active) and 34.2% (inactive); with NCI-H226 lung it was 74.3% (inactive) and 47.8% (inactive) and 63.7% (inactive); in the assay on NCI-H322M lung it was 29.2% (inactive) and 18.9% (inactive) and 58.3% (inactive); with HOP-62 NSCLC, 51.6% (inactive) and 3.4% (active) and 34.8% (inactive); in the assay on NCI-H460 lung, 27.2% (inactive) and 0.777% (active) and 11.8% (inactive); with HOP-92 NSCLC, -83.3% (active) and -7.78% (active) and 20.8% (inactive). Besides, the growth in the assay with NCI-H522 lung was 60.8% (inactive) and -30.5% (active) and 23% (inactive); in the assay on A549/ATCC NSCLC it was 55% (inactive) and 3.66% (active) and 29.9% (inactive); in the assay on 786-0 renal, -59.9% (active) and 1.27% (active) and 21.2% (inactive); with COLO 205 colon, 32.5% (inactive) and -76.5% (active) and -46.9% (active); in the assay with DU-145 prostate it was 60.6% (inactive) and 19% (inactive) and 45.4% (inactive); in the assay with K-562 leukemia it was -23% (active) and -25.5% (active) and -21% (active). The growth with MALME-3M melanoma is -50.9% (active) and -42.3% (active) and -14.1% (active); in the assay on MDA-MB-231 breast it was 0.557% (active) and -6.72% (active) and -8.3% (active); in the assay with RXF 393 renal, 16.3% (inactive) and -15.5% (active) and 34.2% (inactive); in the assay on SF-268 CNS it was 61.1% (inactive) and 18.8% (inactive) and 34.5% (inactive); in the assay with SF-295 CNS, 72% (inactive) and -26.3% (active) and 35.1% (inactive); in the assay on SF-539 CNS, 31.6% (inactive) and -38.2% (active) and 56.9% (inactive). In addition, the growth in the assay on UACC-257 melanoma is 62.5% (inactive) and -10.1% (active) and -0.682% (active); in the assay with M14 melanoma it was -85.8% (active) and -56.6% (active) and -63.5% (active).
As to `CC(O)(CC(=O)CC(=O)c1ccccc1)c1ccccc1` (stereo not given), the growth is 102% (inactive) and 87.4% (inactive) in the assay with NCI-H23 lung; 93.9% (inactive) and 86% (inactive) in the assay on NCI-H226 lung; 116% (inactive) and 105% (inactive) in the assay on NCI-H322M lung; 106% (inactive) and 99.2% (inactive) in the assay on HOP-62 NSCLC; 94.2% (inactive) and 101% (inactive) in the assay on NCI-H460 lung; 100% (inactive) and 94.7% (inactive) in the assay on HOP-92 NSCLC. The growth in the assay on NCI-H522 lung is 90.9% (inactive) and 96.4% (inactive); in the assay on A549/ATCC NSCLC, 103% (inactive) and 97.4% (inactive); with 786-0 renal, 101% (inactive) and 106% (inactive); with COLO 205 colon, 127% (inactive); in the assay with DU-145 prostate, 143% (inactive) and 102% (inactive); in the assay on K-562 leukemia, 91.2% (inactive). Besides, the growth in the assay with MALME-3M melanoma is 113% (inactive) and 96.5% (inactive); in the assay on MDA-MB-231 breast it was 97.4% (inactive) and 88.5% (inactive); in the assay on RXF 393 renal, 94.1% (inactive) and 93.3% (inactive); in the assay with SF-268 CNS, 110% (inactive) and 98.8% (inactive); in the assay on SF-295 CNS, 91.1% (inactive); in the assay on SF-539 CNS, 104% (inactive) and 108% (inactive). Further, the growth with UACC-257 melanoma was 90.6% (inactive) and 110% (inactive); in the assay with M14 melanoma, 96.1% (inactive) and 96% (inactive).
`Clc1ccc(SSc2ccc(Cl)cc2)cc1`: the growth in the assay with NCI-H23 lung is 94.1% (inactive) and 85.5% (inactive); in the assay with NCI-H226 lung, 104% (inactive) and 79.5% (inactive); with NCI-H322M lung, 95.6% (inactive) and 108% (inactive); in the assay on HOP-62 NSCLC, 102% (inactive) and 98% (inactive); in the assay with NCI-H460 lung it was 98.1% (inactive) and 79.5% (inactive); in the assay with HOP-92 NSCLC, 76% (inactive) and 74.2% (inactive). Also, the growth was 87.9% (inactive) and 81.8% (inactive) with NCI-H522 lung; 95.9% (inactive) and 46.9% (inactive) in the assay on A549/ATCC NSCLC; 96.5% (inactive) and 66.8% (inactive) in the assay with 786-0 renal; 99.6% (inactive) and 113% (inactive) with COLO 205 colon; 103% (inactive) and 109% (inactive) with DU-145 prostate; 100% (inactive) in the assay on K-562 leukemia. In addition, the growth with MALME-3M melanoma was 95% (inactive) and 119% (inactive); in the assay on MDA-MB-231 breast it was 107% (inactive) and 62.2% (inactive); in the assay on RXF 393 renal, 96.1% (inactive) and 86% (inactive); with SF-268 CNS it was 94.4% (inactive) and 72.4% (inactive); in the assay with SF-295 CNS, 103% (inactive) and 93.8% (inactive); in the assay with SF-539 CNS, 99.5% (inactive) and 88.7% (inactive). For the same molecule, the growth was 91.5% (inactive) and 98.3% (inactive) in the assay with UACC-257 melanoma; 93.6% (inactive) and 94.1% (inactive) in the assay with M14 melanoma.
With `CCCCCn1sc(=O)n(Cc2ccc(CNC(=O)C(C)c3ccc(CC(C)C)cc3)cc2)c1=O` (stereo not given), the growth with NCI-H23 lung was 102% (inactive) and -73.4% (active); in the assay with NCI-H226 lung, 94.3% (inactive) and 37.3% (inactive); with NCI-H322M lung, 99.5% (inactive) and 67.6% (inactive); with HOP-62 NSCLC it was 99.1% (inactive) and -43.2% (active); in the assay with NCI-H460 lung, 102% (inactive) and 22.9% (inactive); in the assay on HOP-92 NSCLC it was 73.6% (inactive) and -66.2% (active). Besides, the growth is 85.4% (inactive) and -59.6% (active) in the assay on NCI-H522 lung; 97.4% (inactive) and -19.1% (active) with A549/ATCC NSCLC; 95.8% (inactive) and -86.5% (active) in the assay with 786-0 renal; 122% (inactive) and -57.5% (active) in the assay on COLO 205 colon; 99.9% (inactive) and -93.4% (active) with DU-145 prostate; 2.12% (active) in the assay on K-562 leukemia. Also, the growth in the assay on MALME-3M melanoma was 99.8% (inactive) and -72.1% (active); with MDA-MB-231 breast, 93.3% (inactive) and -54.7% (active); in the assay with RXF 393 renal, -91.7% (active); in the assay with SF-268 CNS, 94.5% (inactive) and -59.7% (active); in the assay with SF-295 CNS, 94.3% (inactive) and 47.1% (inactive); in the assay with SF-539 CNS it was 93.6% (inactive) and -92.8% (active). The growth in the assay on UACC-257 melanoma was 96.7% (inactive) and -19.5% (active); in the assay on M14 melanoma, 95.2% (inactive) and -67.6% (active).
